A selection: hits, their analogues and other compounds. The true share with any hit is near 1.1%.
Giardia FBPA inh – blocks Giardia fructose-bisphosphate aldolase activity | A8B2U2 | purified Giardia FBPA | Potency, µM (series often up to 59.6 µM), for the others: at the highest dose activity, negative = inhibition, actives largely listed as inhibitors | 290,000 tested, 0.71% active; note: % is set by controls: 0 for no effect and ±100 for the full control effect; nearly all actives have a fitted effect of over 55% in size
Target sequence (A8B2U2 whole entry, looked up): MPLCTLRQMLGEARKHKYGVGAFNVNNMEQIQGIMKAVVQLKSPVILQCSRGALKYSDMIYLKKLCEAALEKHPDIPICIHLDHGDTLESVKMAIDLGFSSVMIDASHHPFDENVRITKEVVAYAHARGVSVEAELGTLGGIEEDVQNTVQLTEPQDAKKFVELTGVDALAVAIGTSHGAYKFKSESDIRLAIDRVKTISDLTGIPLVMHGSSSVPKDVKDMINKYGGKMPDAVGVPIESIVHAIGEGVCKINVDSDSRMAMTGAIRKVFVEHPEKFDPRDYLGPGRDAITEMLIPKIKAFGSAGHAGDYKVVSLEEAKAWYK
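Giardia FBPA (40 nM reagent) was preincubated 10 min at RT with compound (up to 57.5 uM final), then substrate plus GAPDH/TPI/NAD/arsenate coupling system with diaphorase/resazurin was added; resorufin fluorescence (525/598 nm) was read after 20 min.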
AmpC no deterg – blocks E. coli AmpC beta-lactamase in detergent-free assay. P00811. AID 485341. 330,000 tested, 0.52% active. AmpC nitrocefin hydrolysis, absorbance 480 nm, 0.0001% Triton. Potency, µM (highest dose often 57.1 µM), inactives show at the top dose activity change, negative = inhibition, hits mostly inhibitors;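 note: plate controls were no compound for no effect and no enzyme for full effect; nearly all actives have a fitted effect of over 20% in size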
Target sequence (P00811 whole entry, looked up): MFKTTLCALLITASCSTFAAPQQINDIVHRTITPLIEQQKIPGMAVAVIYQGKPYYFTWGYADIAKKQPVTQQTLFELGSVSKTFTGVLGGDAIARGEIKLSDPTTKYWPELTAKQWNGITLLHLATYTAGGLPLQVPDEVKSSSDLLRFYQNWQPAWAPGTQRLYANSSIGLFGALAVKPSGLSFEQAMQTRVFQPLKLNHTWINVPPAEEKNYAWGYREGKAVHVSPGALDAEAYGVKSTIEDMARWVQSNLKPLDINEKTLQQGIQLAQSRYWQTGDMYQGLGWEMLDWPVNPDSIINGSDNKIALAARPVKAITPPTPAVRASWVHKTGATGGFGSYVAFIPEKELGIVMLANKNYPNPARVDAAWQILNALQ
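AmpC (5.3 nM in the dispensed reagent) in 20 mM phosphate pH 7.0 with 0.01% (detergent screen) or 0.0001% Triton X-100 was preincubated with compounds for 15 min at room temperature. Nitrocefin was then added from an 800 uM solution, and hydrolysis was followed at 480 nm.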
SARS PLpro yeast – SARS-CoV PLP inhibition in yeast. S. cerevisiae expressing SARS-CoV PLpro, growth rescue. Potency, µM (highest dose often 32.9 µM), for the others: top-dose activity, positive = growth rescue, most hits filed as activators. 330,000 tested, 0.19% active; calls by dose curve; note: 0% is about no effect; nearly all actives have a fitted effect of over 55% in size
AmpC inh detg – blocks E. coli AmpC beta-lactamase in detergent assay; AmpC hydrolysis of nitrocefin, absorbance 480 nm, 0.01% Triton; AID 485294; 370,000 tested, 0.041% active; Potency, µM (highest dose often 114 µM), for inactives: at the top dose activity change, negative = inhibition, hits mostly inhibitors;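 note: 0% = no-compound wells and -100% = no-enzyme wells; nearly all actives have a fitted effect of over 25% in size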
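AmpC (5.3 nM in the dispensed reagent) in 20 mM phosphate pH 7.0 with 0.01% (detergent screen) or 0.0001% Triton X-100 was preincubated with compounds for 15 min at room temperature. Nitrocefin was then added from an 800 uM solution, and hydrolysis was followed at 480 nm.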
* hit, by the source's call; ? = inconclusive; . = no result given; ! = not active in a repeat; [ ] = dose if it differs, or a comment. Unless noted, calls come from the whole dose curve; as a rule, active = well fitted curve in the direction sought with a large enough effect; inconclusive = small, poorly fitted or top-dose-only effect, or another doubt; inactive = no such curve, though single readings can be large; an effect the other way counts as inactive or inconclusive. Potency is the fitted concentration of half-maximal effect.

SMILES	Giardia FBPA inh	AmpC no deterg	SARS PLpro yeast	AmpC inh detg
CCc1ccc(CNC(=O)CCc2c(C)nn(-c3ccc(N4CCCCC4)nn3)c2C)cc1	.	.	.	18.1%
CC(C)CC(CSc1ccc(Br)cc1)N1CCN(CCc2ccccc2)CCC1=O (configuration not stated)	1.5%	.	.	.
C/C(=N\NC(=S)NCc1ccccc1)c1ccc2ccccc2c1	6.1%	25.1µM*	25.1%	-1.4%
COc1ccc(NC(=O)CSc2nc(-c3ccccc3)[nH]c2-c2ccccc2)cc1OC	.	.	.	-10.1%
O=C(/C=C/c1ccc([N+](=O)[O-])cc1)/C=C/c1ccco1	-6.1%	20µM*	-22.8%	-11.2%
Cc1noc2ncnc(Oc3ccccc3)c12	4.6%	-6.2%	2.1%	1.1%
CCc1ccc(/C=N/NC(=O)c2c[nH]c3ccccc23)s1	-2.2%	22.4µM*	8.5%	-0.5%
O=C(O)c1ccc2cccnc2n1	5.61µM*	-12.3%	-0.7%	-1.8%
COCCCN=C1NN=C(c2cc(C)n(Cc3ccco3)c2C)CS1	-6.2%	-10.6%	3.4%	-10.5%
CCOc1ccc(OCC)c(NC(=O)Nc2ccc3c(c2)N(C)C(=O)CS3)c1	-9.1%	1.12µM*	-4.6%	?
Cc1cc(C)c(Cn2c3ccccc3c3cnn(CC(=O)NCCc4ccccc4)c(=O)c32)c(C)c1	.	.	.	9.8%
COc1ccc(NC(=O)N2CCc3nc(-c4ccc(OC)cc4C)c4c(c3C2)CO[C@@H](c2ccccc2)C4)cc1	2.4%[12.9 µM]	.	.	.
CC(=O)c1cc(-c2ccccc2)n(CC(=O)Nc2cccc(C)c2)c1C	1.0%	14.1µM*	5.6%	?
Cc1cc(C)n(CC(C)O)c(=O)c1C#N (configuration not stated)	0.0%	0.316µM*	-0.5%	0.4%
CCCC[C@H](NC(C)=O)C(=O)N[C@@H](CCC(=O)O)C(=O)N[C@@H](Cc1cnc[nH]1)C(=O)N[C@H](Cc1ccccc1)C(=O)N[C@@H](CCCN=C(N)N)C(=O)N[C@H](Cc1c[nH]c2ccccc12)C(=O)NCC(N)=O	5.2%	.	.	.
COC(=O)COc1cccc2c(=O)n(CC(=O)N3CCCc4ccccc43)ccc12	0.3%	0.631µM*	-2.1%	?
Cc1cc(C)c(S(=O)(=O)/N=C2\C=CC(=O)C(Cl)=C2)c(C)c1	?	5.01µM*	4.1%	?
Cc1ccccc1-c1nc(CN2CCC(C(=O)N3CCC(C(N)=O)CC3)CC2)c(C)o1	6.0%	11.2µM*	2.1%	?
Cc1cc(C)n(CCCO)c(=O)c1C#N	2.1%	-13.9%	-0.5%	?
COc1ccc(OC)c(/C=N/NC(=O)c2ccc3nc[nH]c3c2)c1	4.1%	-28.4%	-0.1%	-1.0%
Cc1cccc(N2CCN(C(=O)C3CCN(S(=O)(=O)c4cn(C)cn4)CC3)CC2)c1C	.	.	.	-1.0%
NNC(=O)CSc1c(-c2cccs2)[nH]c2ccccc12	8.9%	14.1µM*	6.0%	?
CC(=O)c1ccc(NC(=O)Nc2ccc(S(=O)(=O)N3CCCC3)cc2)cc1	.	14.1µM*	1.5%	-5.7%
O=S(=O)(Nc1ccc(O)c2ccccc12)c1ccc(Br)cc1	.	11.2µM*	-8.9%	-3.2%
COc1ccc2cc3c(N)c(C(=O)NCc4ccco4)sc3nc2c1	-1.3%	0.316µM*	-3.0%	0.2%
SMILES	Giardia FBPA inh	AmpC no deterg	SARS PLpro yeast	AmpC inh detg
COc1ccc(CNc2nc(-c3ccc(N(C)C)cc3)nc3ccccc23)c(OC)c1	17.7µM*	.	.	.
Cc1ccc(S(=O)(=O)/C(C#N)=C/c2c[nH]c3ccccc23)cc1	-3.7%	17.8µM*	-0.6%	-3.8%
COc1cccc(NC(=O)Nc2ccc3c(c2)N(C)C(=O)CS3)c1	-4.2%	3.16µM*	-9.2%	-7.2%
CN1CCN(c2cc(N3CCN(C(=O)c4ccco4)CC3)c3c4c(onc24)-c2ccccc2C3=O)CC1	-27.3%	98.7%	-4.7%	-2.4%
CCN(CC)c1ccc(NS(=O)(=O)c2cc(-c3onc(C)c3C)ccc2OC)c(C)c1	.	.	.	6.5%
CC[C@H](C)[C@H](NC(=O)[C@H](CCC(=O)O)NC(=O)[C@H](CO)NC(=O)[C@@H](NC(=O)[C@@H](N)CO)C(C)C)C(=O)N[C@@H](CCC(N)=O)C(=O)N[C@@H](CC(C)C)C(=O)N[C@@H](CCSC)C(=O)N[C@@H](Cc1cnc[nH]1)C(=O)N[C@@H](CC(N)=O)C(=O)N[C@@H](CC(C)C)C(=O)NCC(=O)N[C@@H](CCCCN)C(=O)N[C@@H](Cc1cnc[nH]1)C(=O)N[C@@H](CC(C)C)C(=O)N[C@@H](CC(N)=O)C(=O)N[C@@H](CO)C(=O)N[C@@H](CCSC)C(=O)N[C@@H](CCC(=O)O)C(=O)N[C@@H](CCCNC(=N)N)C(=O)N[C@H](C(=O)N[C@@H](CCC(=O)O)C(=O)N[C@@H](Cc1c[nH]c2ccccc12)C(=O)N[C@@H](CC(C)C)C(=O)N[C@@H](CCCNC(=N)N)C(=O)N[C@@H](CCCCN)C(=O)N[C@@H](CCCCN)C(=O)N[C@@H](CC(C)C)C(=O)N[C@@H](CCC(N)=O)C(=O)N[C@@H](CC(=O)O)C(=O)N[C@H](C(=O)N[C@@H](Cc1cnc[nH]1)C(=O)N[C@@H](CC(N)=O)C(=O)N[C@@H](Cc1ccccc1)C(=O)N[C@H](C(=O)N[C@@H](C)C(=O)N[C@@H](CC(C)C)C(=O)NCC(=O)O)C(C)C)C(C)C)C(C)C	-25.8%	.	.	.
Nn1c(Cc2cccc3ccccc23)n[nH]c1=S	?	-17.8%	3.7%	7.7%
N#CCc1ccc(C(=O)c2ccccc2F)s1	3.2%	0.794µM*	-0.3%	-3.1%
CCn1c(=O)c2cc(C(=O)N3CCN(C)CC3)sc2c2ccccc21	-1.3%	0.631µM*	-6.5%	-5.0%
CCCC(=O)N(c1ccc2oc(=O)sc2c1)S(=O)(=O)c1ccccc1	-10.8%	10µM*	-0.4%	?
NC(N)=NCCC[C@@H](N)C(=O)NCC(=O)N[C@@H](CC(=O)O)C(=O)N[C@@H](Cc1c[nH]c2ccccc12)C(=O)O	15.0%	.	.	.
CC(C)C(=O)N1N=C(c2ccc(NS(C)(=O)=O)cc2)CC1c1cccs1 (configuration not stated)	6.7%	-55.8%	13.7%	-4.0%
CSCCC(NC(=O)c1cccc([N+](=O)[O-])c1)c1nc2ccccc2[nH]1 (configuration not stated)	-0.7%	20µM*	-7.7%	-2.5%
CN1C(=O)CSc2ccc(NC(=O)Nc3ccccn3)cc21	0.1%	-31.3%	11.9%	5.1%
COc1ccc(NC(=O)Cn2nc(Cc3cccnc3)c3ccccc3c2=O)cc1OC	2.9%	2.82µM*	0.7%	?
CNC(=S)NNC(=O)COc1cccc(C)c1C	-8.2%	-28.8%	10µM*	?
CCOC(=O)c1c(N)sc2c1CCN(Cc1ccccc1)C2	17.7µM*	.	.	.
C=C(C)C1CC=C(C)/C(=N/NC(=O)c2ccccc2[N+](=O)[O-])C1 (configuration not stated)	0.1%	15.8µM*	0.5%	5.0%
O=C(Nc1cccc(NC(=O)c2cccs2)c1)c1ccc(Br)o1	0.0%	25.1µM*	-3.2%	-7.4%
COc1ccc(S(=O)(=O)N2CCC(n3c(C)nc4cccnc43)CC2)cc1Cl	.	.	.	9.4%
COc1ccc(C(=O)NCC(=O)NC2=NCCS2)cc1	-2.9%	35.5µM*	13.3%	?
Brc1ccc(-c2csc(N3CCCCC3)n2)cc1	.	-35.5%	-11.6%	?
O=S(=O)(Nc1cc(Sc2cccc3cccnc23)c(O)c2ccccc12)c1ccc(F)cc1	1.12µM*	-45.5%	-6.0%	-5.5%
O=C(CN1C(=O)S/C(=C\c2ccc(-c3cc(C(=O)O)ccc3Cl)o2)C1=O)Nc1ccc2c(c1)OCO2	.	-36.3%	-8.2%	79.4µM*

Screens: PubChem, National Center for Advancing Translational Sciences (NCATS)
